ClpP mod – qHTS Assay for Activators of ClpP; Potency, µM (top dose mostly 57.5 µM), without a hit: top-dose activity change, negative = active; hit rate 1.9% among 340,000; purified B. subtilis ClpP, FRET peptide cleavage, 20 min; ATP-dependent Clp protease proteolytic subunit (Bacillus subtilis (strain 168)), P80244; active means well fitted falling curve with a large enough effect; inconclusive means small, poorly fitted or top-dose-only effect; inactive means no such curve, though single readings can be large or run the other way; further: potency means the concentration at half of the fitted maximal effect; the source files actives as falling curves though it sought activators and does not explain the sign; nearly all actives have a fitted effect of over 65% in size
Target sequence (P80244 whole entry, looked up): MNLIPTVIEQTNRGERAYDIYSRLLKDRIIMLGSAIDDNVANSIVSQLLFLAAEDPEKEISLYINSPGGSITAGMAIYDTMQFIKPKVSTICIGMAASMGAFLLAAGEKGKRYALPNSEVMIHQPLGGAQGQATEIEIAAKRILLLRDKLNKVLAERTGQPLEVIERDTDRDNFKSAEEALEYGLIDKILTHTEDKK
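Buffer: 100 mM Tris/HCl pH8, 100 mM KCl, 0.05% low protease BSA, 2.5% glycerol, 0.01% Tween-20. ClpP 10 microg/mL final; 20 min RT; delta FRET normalized to ADEP and DMSO controls.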
gsp antag – antagonizes gsp, the McCune-Albright syndrome mutation. gsp-mutant cells, cAMP HTRF, 30 min. Potency, µM (series often up to 76.9 µM), without a hit: at the highest dose activity change, negative = inhibition, hits mostly inhibitors. hit rate 0.4% among 340,000. AID 624288; calls by dose curve; cell line not stated here;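 further: intracellular cAMP measured with PDE inhibitor Ro 20-1724 present during compound exposure; potency means the concentration at half of the fitted maximal effect; on the % scale 0 is the no-effect control and ±100 the full control effect; nearly all actives have a fitted effect of over 65% in size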
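Measurement of cellular cAMP by homogeneous time-resolved fluorescence following a 30 min compound exposure at 37C. The PDE inhibitor […] was present throughout; the assay buffer was DPBS with 0.05% BSA and 0.005% Tween 20.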
Akt phos inh – Akt phosphorylation inhibition; Neuro2A IGF-stimulated pAkt S473 HTRF, 20 min; hits give low values; activity change, % for hits at 50 µM; hit rate 0.32% among 360,000; in the data active means activity change below about -80%; inconclusive means mostly about -51% to -80%; further: on the % scale 0 is the no-effect control and ±100 the full control effect
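Neuro2A cells (4,500/well, DMEM with 0.5% FBS) were treated with compound at a single 50 µM final concentration, stimulated with 6 nM IGF for 20 min at 37 °C, and lysed. Phospho-Akt Ser473 was read by HTRF as 665/615 ratio ×10^4.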
gsp agonist – agonists of gsp mutant (McCune-Albright syndrome); gsp mutant cells, cAMP HTRF, 30 min; Potency, µM (doses to about 76.9 µM), without a hit: top-dose activation (cAMP increase), actives largely listed as activators; hit rate 0.13% among 340,000; AID 624287; active means well fitted activation curve with a large enough effect; inconclusive means small, poorly fitted or top-dose-only effect, or another doubt; inactive means no such curve, though single readings can be large or run the other way; cell line not stated here;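 further: phosphodiesterase inhibitor Ro 20-1724 added with compounds to block cAMP breakdown; potency means the concentration at half of the fitted maximal effect; nearly all actives have a fitted effect of over 60% in size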
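Cells stably selected in G418 were plated at 2000/well, grown 16-24 hr, then given compounds in DMSO with the PDE inhibitor […] (300 uM solution added) for 30 min at 37C; cAMP was read by HTRF.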
RXFP1 antag – RXFP1 (human) relaxin receptor antagonism; hit rate 0.59% among 350,000; HEK293-RXFP1, relaxin-stimulated cAMP HTRF, 30 min; hits give low values; activity change, negative = inhibition, % at 57.5 µM; Q9HBX9; AID 1259400;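 active means activity change of -60% or lower, but not beyond a set lower limit; inconclusive means change between -60% and -40%, or beyond the set limit; inactive means change above -40%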; further: on the % scale 0 is the no-effect control and ±100 the full control effect
RXFP1 ag – activates the human relaxin receptor RXFP1; Q9HBX9; HEK293T-RXFP1 cAMP TR-FRET, 30 min; response scale: percent of porcine relaxin response, buffer zero; Potency, µM (doses to about 57.5 µM), without a hit: at the top dose activation, hits mostly activators; hit rate 0.3% among 370,000; AID 2676; active means well fitted activation curve with a large enough effect; inconclusive means small, poorly fitted or top-dose-only effect; further: potency means the concentration at half of the fitted maximal effect; on the % scale 0 is the no-effect control and ±100 the full control effect; nearly all actives have a fitted effect of over 60% in size
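Agonist response is measured as cAMP accumulation in an RXFP1-transfected HEK293T line under PDE4 inhibition. Values are scaled between buffer-only and 29 nM porcine relaxin, and EC50s come from standard Hill equation fits.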
Starred values were filed as active, the others as inactive; i = inactive; ? = inconclusive; nt = no result given; [ ] = dose if it differs, or a comment. In the library only some 2.7% were active in any assay of this set; here they are far more common.

SMILES	ClpP mod	gsp antag	Akt phos inh	gsp agonist	RXFP1 antag	RXFP1 ag
C#CCOc1ccccc1/C=N/NC(=O)c1ccccc1OCc1ccccc1	-5%	13µM*	i	0%	0	-1%
O=C(c1cccc(N2C(=O)C3C4C=CC(C4)C3C2=O)c1)N1CCN(c2ccc(F)cc2)CC1 (configuration not stated)	0%	0%	i	-34%	-3	-2%
O=C(NCC1CCCO1)C(c1cccs1)N(Cc1ccccc1Cl)C(=O)c1ccc(-c2ccccc2)[nH]1 (configuration not stated)	32µM*	?	i	7%	-18	1%
CCOc1cc2[nH]c(=S)n(Cc3ccc(C(=O)NCCCOC)cc3)c(=O)c2cc1OCC	5%	13%	i	18%	-4	?
Cc1cc(O)ccc1-c1cccc2nccn12	5%	nt	i	nt	nt	nt
CCc1ccc(C2CC(=O)N(c3ccc(F)cc3)C3=C2C(=O)OC3)cc1 (configuration not stated)	1%	8%	i	0%	-3	-2%
Oc1cc(NCc2cccnc2)ccc1-c1nc2ccccc2o1	35µM*	-26%	i	-1%	6	1%
CC(NCC1COc2ccccc2O1)C1COc2ccccc2O1 (configuration not stated)	nt	3%	i	-13%[15.4 µM]	-13	-1%
COc1cc2c(cc1OC)C(=O)CCC2	28µM*	12%	i	3%	-7	nt
COc1cc2[nH]c(=O)n(Cc3ccc(C(=O)NCC4CCCO4)cc3)c(=O)c2cc1OC (configuration not stated)	25µM*	10%	i	-9%	-6	3%
COc1ccc2c(c1)c1nc3n(c(=O)c1n2CC(=O)Nc1cc(C)[nH]n1)CCS3	nt	nt	nt	nt	nt	22%
O=C1CC[C@@H](O)CCN1CC[C@H](Sc1ccccc1)c1ccccc1	0%	-18%	i	nt	nt	-1%
CN=c1scc(-c2cccs2)n1/N=C/c1ccccc1O	1%	7%	i	-27%	?	-2%
OC(c1ccc(Cl)cc1)c1ncc(-c2ccc(Oc3ccccc3)cc2)[nH]1 (configuration not stated)	-7%	nt	i	nt	nt	nt
Cc1cc2nnc(SCC(=O)Nc3cc(S(=O)(=O)N4CCOCC4)ccc3Cl)n2c2ccccc12	32µM*	-6%	i	-10%	-6	5%
OC(CN1CCCCC1)Cn1c2ccc(Cl)cc2c2cc(Cl)ccc21 (configuration not stated)	1%	15%	i	-17%[15.4 µM]	-62*	-1%
Nc1cccc2[nH]cnc12	-26%	nt	nt	nt	nt	nt
CC(C)C(=O)Nc1cccc(C(=O)Nc2ccccc2C(=O)O)c1	-1%	?	-114%*	-2%	-7	0%
O=C(NCc1ccccc1Cl)c1cc2c(s1)-c1ccccc1SC2	25µM*	nt	nt	nt	-7	1%
Cc1ccc2[nH]c3c(=O)n(CCc4cnc[nH]4)cnc3c2c1	16µM*	9%	i	-3%	-20	1%
O=C1/C(=C/c2ccccn2)SC(=S)N1Nc1ncc(C(F)(F)F)cc1Cl	nt	?	i	-7%	-72*	nt
COc1cc(CNc2ncnc3c2ncn3[C@H]2CN(CCN3CCOCC3)C[C@@H](CO)O2)cc(OC)c1OC	-3%	nt	i	nt	nt	nt
CCc1ccc2nc3nc(C)cc(C)c3c(N)c2c1	11µM*	4%	i	-1%	5	1%
CCOC(=O)c1ccc(NC(=O)CCC(=O)N2CCSc3ccccc32)cc1	1%	nt	nt	nt	?	0%
COc1ccc(-c2nc3ccccc3s2)cc1NC(=O)COc1cccc(C)c1	4%	nt	nt	nt	5	27%
SMILES	ClpP mod	gsp antag	Akt phos inh	gsp agonist	RXFP1 antag	RXFP1 ag
O=C(NCCOC(=O)c1ccc([N+](=O)[O-])cc1)c1cccnc1	nt	2%	i	18µM*	23	?
COc1ccc(OCc2nc3c4c(ncn3n2)-c2ccccc2CC42CCCC2)cc1	28µM*	1%	i	?	-9	1%
CSc1nnc(C)c(=O)n1COC(=O)COc1ccccc1F	nt	12%	i	?	-11	2%
O=C(Nc1ccc(Br)cc1)N1CCCCCCC1	-2%	4%	-110%*	-31%	-14	1%
COC(=O)Cc1c(C)c2cc3c(c(C)c2oc1=O)OCN(CCc1ccccc1F)C3	4%	nt	nt	nt	20	10%
N/C(=N\OCc1ccccc1)c1nonc1N	-2%	1%	i	8%	4	-2%
COCCNc1nc(NCC2CCCCC2)c2sc(-c3ccccc3)cc2n1	25µM*	nt	i	nt	nt	nt
Cc1cc(C)n(-c2nc(NCCN(C)C)c3c4c(sc3n2)COC(C)(C)C4)n1	nt	16%	i	2%	-72*	-4%
CN(CC(=O)Nc1nc2ccccc2s1)S(=O)(=O)c1ccc(Br)cc1	0%	40µM*	i	-10%	-35	-6%
Cc1ccc2nc(-c3ccc(NC(=O)CCS(=O)(=O)c4ccccc4)cc3)sc2c1	nt	-7%	i	27%	4	-1%
CCCCc1ccc(NC(=O)c2cc3c(=O)n4ccccc4nc3s2)cc1	-16%	nt	nt	nt	2	1%
O=C1c2ccccc2NC(c2cnc3ccccc3n2)N1O (configuration not stated)	-25%	-11%	?	22µM*	-7	15%
O=C(c1ccc2ccccc2c1)N1CCN(S(=O)(=O)/C=C/c2ccccc2)CC1	nt	-16%	i	?	-18	3%
Cc1cccc(N2CCN(C(=O)C3CCN(c4nnc(-n5cccc5)s4)CC3)CC2C)c1 (configuration not stated)	-2%	28µM*	i	-15%	-68*	6%
COc1ccc(C(CC(=O)Nc2ccc(OC)c(OC)c2)N2Cc3ccccc3C2=O)cc1 (configuration not stated)	1%	nt	nt	nt	0	1%
CCC(C)[C@H](N)C(=O)N[C@H]1CCC2C3CC=C4C[C@@H](O)CC[C@]4(C)C3CC[C@@]21C (some centres not stated)	-1%	nt	i	-54%	2	nt
COc1nc(-c2ccccc2)ccc1-c1noc(-c2cccs2)n1	20µM*	10%	i	11%	2	nt
CC(C)N(C(=O)NC(=O)Nc1ccccn1)S(C)(=O)=O	nt	16%	i	23%	-1	-1%
COc1ccc(NC(=O)CCCCn2c(=O)[nH]c3ccccc3c2=O)cc1	-21%	13%	i	-47%	0	0%
